{"source": "PubChem BioAssay (NCATS)", "key": {"[1]": {"target": "Furin (Homo sapiens) (UniProt P09958)", "sequence (P09958 whole entry, looked up)": "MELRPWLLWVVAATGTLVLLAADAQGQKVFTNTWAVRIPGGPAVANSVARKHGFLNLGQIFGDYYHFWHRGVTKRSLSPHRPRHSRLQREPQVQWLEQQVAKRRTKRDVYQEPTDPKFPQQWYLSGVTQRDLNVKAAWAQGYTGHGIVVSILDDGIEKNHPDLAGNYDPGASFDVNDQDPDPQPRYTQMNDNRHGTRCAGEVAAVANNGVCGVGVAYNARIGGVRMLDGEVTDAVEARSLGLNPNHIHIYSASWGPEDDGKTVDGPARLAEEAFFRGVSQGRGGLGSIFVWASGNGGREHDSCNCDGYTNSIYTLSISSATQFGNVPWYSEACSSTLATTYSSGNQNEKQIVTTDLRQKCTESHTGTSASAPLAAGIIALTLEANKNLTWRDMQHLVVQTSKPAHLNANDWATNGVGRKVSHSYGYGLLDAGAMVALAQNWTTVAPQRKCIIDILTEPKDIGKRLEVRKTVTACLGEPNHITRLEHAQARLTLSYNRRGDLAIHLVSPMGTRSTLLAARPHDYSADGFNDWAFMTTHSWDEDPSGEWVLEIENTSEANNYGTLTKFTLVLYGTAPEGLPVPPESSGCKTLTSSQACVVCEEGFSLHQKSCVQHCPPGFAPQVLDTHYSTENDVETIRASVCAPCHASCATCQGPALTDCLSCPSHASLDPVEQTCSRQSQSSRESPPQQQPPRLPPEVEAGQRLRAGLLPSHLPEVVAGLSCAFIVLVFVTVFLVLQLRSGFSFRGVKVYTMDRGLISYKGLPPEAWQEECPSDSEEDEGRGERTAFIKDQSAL", "assay": "Furin counterscreen qHTS for Zika virus inhibitors (AID 1347149); note: nearly all actives have a fitted effect of over 70% in size; note: potency is the fitted concentration of half-maximal effect;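 for activity change, negative = inhibition: purified recombinant full-length human furin enzyme at 5 nM; fluorescence gain from furin cutting a BOC-RVRR-AMC peptide substrate over 15 min; top concentration of the series differs between compounds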", "procedure,_shortened": "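Fluorogenic cleavage of BOC-RVRR-AMC (2 microM final, Km ~15 µM) was monitored (ex 340, em 450 nm) at 37C after 15 min RT preincubation of 5 nM furin with compounds in HEPES pH 7.0 buffer with CaCl2 and Triton X-100. Percent inhibition was fitted to a 4-parameter Hill curve.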"}, "[2]": {"assay": "Confirmatory screen GU Rhodamine qHTS for Zika virus inhibitors qHTS (AID 1347157); note: nearly all actives have a fitted effect of over 70% in size; note: potency is the fitted concentration of half-maximal effect", "procedure,_shortened": "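Noncovalent NS2B hydrophilic domain/NS3 protease complex (25 nM final) in 10 mM Tris-HCl pH 8.0, 0.01% Tween 20, preincubated 15 min with compounds (up to 114 microM), then 1.5 microM Rhodamine110 substrate. Fluorescence change over 15 min fitted to 4-parameter Hill.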"}, "[3]": {"assay": "Confirmatory screen NINDS Rhodamine qHTS for Zika virus inhibitors (AID 1347161); note: nearly all actives have a fitted effect of over 60% in size; note: potency is the fitted concentration of half-maximal effect;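 for activity change, negative = inhibition: purified Zika NS2B-NS3 protease with linked NS2B cofactor domain and Rhodamine110 peptide substrate; series mostly up to about 110 µM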", "procedure,_shortened": "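Aprotinin served as in-plate control. Conditions: 25 nM linked NS2B-NS3, pH 8.0 Tris buffer, titrated compounds, 15 min preincubation and 15 min reaction with 1.5 microM Rhod110 substrate at room temperature.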"}, "[4]": {"tested_on": "Zika virus NS2B-NS3 protease (linked construct)", "assay": "384 well plate NINDS Rhodamine confirmatory qHTS for Zika virus inhibitors (AID 1347164); note: potency is the fitted concentration of half-maximal effect; nearly all actives have a fitted effect of over 65% in size", "procedure,_shortened": "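Fluorescence at 485/538 nm was measured 25 minutes after adding 10 microM Ac-LKRR-Rd substrate, in the dark at room temperature. The protease (5, 30 or 60 nM final) had been preincubated ~15 minutes with compound; aprotinin as control.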"}, "[5]": {"assay": "Tertiary RLuc qRT-PCR qHTS assay for Zika virus inhibitors (AID 1347169); note: top concentration of the series differs between compounds; nearly all actives have a fitted effect of over 55% in size", "procedure,_shortened": "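Orthogonal cell-based readout: luminescence measured 1-1.5 hrs after adding live-cell Renilla substrate to Vero cells that had been infected with ZIKV-RLuc (MOI 1-2) post-compound, incubated 48-72 hrs at 37 degrees C.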"}, "[6]": {"target": "Rap guanine nucleotide exchange factor 3 (Homo sapiens) (UniProt O95398)", "sequence (O95398 whole entry, looked up)": "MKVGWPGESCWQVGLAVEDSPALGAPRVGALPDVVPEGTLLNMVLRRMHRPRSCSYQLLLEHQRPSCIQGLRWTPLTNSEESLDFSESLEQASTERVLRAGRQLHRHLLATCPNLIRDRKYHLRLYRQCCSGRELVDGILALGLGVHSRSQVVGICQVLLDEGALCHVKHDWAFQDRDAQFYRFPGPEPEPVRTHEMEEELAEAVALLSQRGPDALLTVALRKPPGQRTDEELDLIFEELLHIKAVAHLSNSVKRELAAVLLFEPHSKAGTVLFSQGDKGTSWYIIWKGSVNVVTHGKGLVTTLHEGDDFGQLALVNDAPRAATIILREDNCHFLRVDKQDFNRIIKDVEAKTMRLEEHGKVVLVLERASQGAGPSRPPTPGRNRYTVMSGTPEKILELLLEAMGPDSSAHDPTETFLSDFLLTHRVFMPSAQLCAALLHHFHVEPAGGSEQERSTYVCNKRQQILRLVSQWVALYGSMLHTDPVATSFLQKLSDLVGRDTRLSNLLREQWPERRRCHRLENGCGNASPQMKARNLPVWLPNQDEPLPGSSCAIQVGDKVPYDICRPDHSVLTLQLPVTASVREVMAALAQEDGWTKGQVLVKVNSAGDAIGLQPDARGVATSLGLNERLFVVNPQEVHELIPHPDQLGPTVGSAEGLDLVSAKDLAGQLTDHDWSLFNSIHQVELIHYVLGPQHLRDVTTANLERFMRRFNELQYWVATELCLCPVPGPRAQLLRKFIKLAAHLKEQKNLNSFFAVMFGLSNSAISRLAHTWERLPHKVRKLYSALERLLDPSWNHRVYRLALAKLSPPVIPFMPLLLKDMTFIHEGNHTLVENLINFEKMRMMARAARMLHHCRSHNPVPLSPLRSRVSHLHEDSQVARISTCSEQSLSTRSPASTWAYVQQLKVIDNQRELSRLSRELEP", "assay": "Confirmatory qHTS for agonist of cAMP-regulated guanine nucleotide exchange factor 3 (EPAC1) (AID 1645881);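 note: EPAC1 catalysed release of BODIPY-GDP from Rap1B seen as fluorescence loss; nearly all actives have a fitted effect of over 75% in size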"}, "[7]": {"target": "Rap guanine nucleotide exchange factor 4 (Homo sapiens) (UniProt Q8WZA2)", "sequence (Q8WZA2 whole entry, looked up)": "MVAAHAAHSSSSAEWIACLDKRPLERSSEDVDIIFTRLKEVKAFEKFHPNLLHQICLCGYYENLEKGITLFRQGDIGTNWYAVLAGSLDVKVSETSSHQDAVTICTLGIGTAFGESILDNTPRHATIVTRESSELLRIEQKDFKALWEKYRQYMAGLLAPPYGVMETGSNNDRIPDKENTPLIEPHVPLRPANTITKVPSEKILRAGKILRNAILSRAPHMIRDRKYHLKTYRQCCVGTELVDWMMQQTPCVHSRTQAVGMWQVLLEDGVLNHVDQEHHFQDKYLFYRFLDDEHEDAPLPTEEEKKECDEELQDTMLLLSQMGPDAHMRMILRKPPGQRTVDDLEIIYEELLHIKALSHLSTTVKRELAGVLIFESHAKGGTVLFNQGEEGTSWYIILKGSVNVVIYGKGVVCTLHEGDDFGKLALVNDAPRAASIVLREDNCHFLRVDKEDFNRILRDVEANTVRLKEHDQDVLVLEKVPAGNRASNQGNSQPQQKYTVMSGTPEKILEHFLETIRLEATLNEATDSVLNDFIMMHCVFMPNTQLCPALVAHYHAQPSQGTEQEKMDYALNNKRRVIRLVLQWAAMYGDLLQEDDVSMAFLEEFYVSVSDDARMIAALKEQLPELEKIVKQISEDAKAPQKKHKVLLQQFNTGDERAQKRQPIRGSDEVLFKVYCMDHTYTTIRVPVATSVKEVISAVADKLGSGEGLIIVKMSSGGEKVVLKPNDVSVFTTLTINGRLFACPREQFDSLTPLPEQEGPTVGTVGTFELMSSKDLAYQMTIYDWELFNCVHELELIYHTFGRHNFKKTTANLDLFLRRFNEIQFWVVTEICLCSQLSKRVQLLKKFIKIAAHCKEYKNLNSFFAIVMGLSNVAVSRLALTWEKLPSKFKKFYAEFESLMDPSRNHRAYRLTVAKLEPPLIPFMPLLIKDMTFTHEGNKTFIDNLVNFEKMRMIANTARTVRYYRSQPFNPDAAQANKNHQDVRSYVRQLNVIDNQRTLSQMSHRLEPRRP", "assay": "Confirmatory qHTS for agonist of cAMP-regulated guanine nucleotide exchange factor 4 (EPAC2) (AID 1645884);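 note: nucleotide exchange releases bodipy-GDP from Rap1 and this lowers its fluorescence; nearly all actives have a fitted effect of over 65% in size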"}, "[8]": {"target": "Rap guanine nucleotide exchange factor 4 (Homo sapiens) (UniProt Q8WZA2)", "assay": "Confirmatory qHTS for antagonist of cAMP-regulated guanine nucleotide exchange factor 4 (EPAC2) (AID 1645885); note: nearly all actives have a fitted effect of over 25% in size"}, "[9]": {"target": "Rap guanine nucleotide exchange factor 3 (Homo sapiens) (UniProt O95398)", "assay": "Counterscreen qHTS for antagonist of cAMP-regulated guanine nucleotide exchange factor 3 (EPAC1) (AID 1645888);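 note: fluorescence loss as bound BODIPY-GDP is released from Rap1B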", "procedure,_shortened": "(§1)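 Rap1B–BODIPY-GDP (250 nM) with 50 uM GDP; compounds pin-transferred to 9.74 nM–152 uM final (activator) or from 7.32 nM upwards (inhibitor). Fluorescence Ex/Em 480/540 nm read at 5 and 30 min, then after adding cAMP or buffer, at room temperature.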"}, "[10]": {"target": "Rap guanine nucleotide exchange factor 3 (Homo sapiens) (UniProt O95398)", "assay": "Counterscreen qHTS for agonist of cAMP-regulated guanine nucleotide exchange factor 3 (EPAC1) (AID 1645889)", "procedure,_shortened": "as §1"}, "[11]": {"assay": "ZIKV-mCherry secondary qHTS for Zika virus inhibitors (AID 1347158)", "procedure,_shortened": "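After overnight seeding at 37 °C, Vero cells receive compound and then ZIKV-mCherry (MOI 1). Following 48-72 h infection, cells are fixed, counterstained with Hoechst, and imaged; percent infected cells is derived from an mCherry intensity cut-off of 450 RFU.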"}, "[12]": {"tested_on": "Zika virus NS2B-NS3 protease (linked)", "assay": "384 well plate NINDS AMC confirmatory qHTS for Zika virus inhibitors (AID 1347163)", "procedure,_shortened": "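Linked protease 5/30/60 nM final; cpds up to 1 mM final, ~15 min preinc. Substrate Ac-VKTGKR-AMC 30 microM final. RT, dark, 25 min; FI ex 355/em 460; normalized to no-enzyme/no-inhibitor ctrls.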"}}, "note": "Results filed as inconclusive are left out. A call without a number means that no potency is given here. Values without a mark were called inactive. The source made the active and inactive calls. Calls come from the whole dose curve; as a rule, active = well fitted curve in the direction sought with a large enough effect; inconclusive = small, poorly fitted or top-dose-only effect, or another doubt; inactive = no such curve, though single readings can be large; an effect the other way counts as inactive or inconclusive.", "data": [{"molecule": "Cc1ccc2nc(NS(=O)(=O)c3ccc(Cl)cc3)c(Nc3ccc(C(=O)O)cc3)nc2c1", "values": [{"measurement": "Potency", "setting": "[1]", "result": "inactive"}, {"measurement": "Potency", "setting": "[2]", "result": "3.55 µM (active)"}, {"measurement": "Potency", "setting": "[3]", "result": "3.16 µM (active)"}, {"measurement": "Potency", "setting": "[4]", "result": "12.6 µM (active)"}]}, {"molecule": "O=C(OCC#CCSc1nnc(-c2cccc3ccccc23)o1)c1ccc(C(F)(F)F)cc1", "values": [{"measurement": "Potency", "setting": "[1]", "result": "41.8 µM (active)"}, {"measurement": "Potency", "setting": "[2]", "result": "inactive"}, {"measurement": "Potency", "setting": "[3]", "result": "inactive"}, {"measurement": "Potency", "setting": "[5]", "result": "inactive"}]}, {"molecule": "O=C(O)c1ccc(NS(=O)(=O)c2ccc(Cl)c(C(=O)Nc3ccccc3)c2)cc1", "values": [{"measurement": "Potency", "setting": "[1]", "result": "inactive"}, {"measurement": "Potency", "setting": "[2]", "result": "inactive"}, {"measurement": "Potency", "setting": "[3]", "result": "inactive"}, {"measurement": "Potency", "setting": "[5]", "result": "inactive"}]}, {"molecule": "O=C(CSc1nnc(-c2cccc([S+](=O)([O-])NC3CCCC3)c2)n1-c1ccc(F)cc1)Nc1ccc(C(=O)O)cc1", "values": [{"measurement": "Potency", "setting": "[1]", "result": "inactive"}, {"measurement": "Potency", "setting": "[2]", "result": "inactive"}, {"measurement": "Potency", "setting": "[3]", "result": "inactive"}, {"measurement": "Potency", "setting": "[5]", "result": "inactive"}]}, {"molecule": "O=C(O)CCc1ccc(-c2ccc(Cl)cc2)n1-c1cccc(C(F)(F)F)c1", "values": [{"measurement": "Potency", "setting": "[1]", "result": "inactive"}, {"measurement": "Potency", "setting": "[2]", "result": "7.08 µM (active)"}, {"measurement": "Potency", "setting": "[3]", "result": "11.2 µM (active)"}, {"measurement": "Potency", "setting": "[4]", "result": "44.7 µM (active)"}, {"measurement": "outcome", "setting": "[6]", "result": "inactive"}, {"measurement": "outcome", "setting": "[7]", "result": "inactive"}, {"measurement": "activity change, negative = inhibition", "setting": "[8]", "result": "25.6% [at 12.7 µM]"}, {"measurement": "outcome", "setting": "[9]", "result": "inactive"}, {"measurement": "Potency", "setting": "[10]", "result": "inactive"}]}, {"molecule": "O=c1oc2cc(O)ccc2cc1-c1nc(-c2ccc(Cl)c(Cl)c2)cs1", "values": [{"measurement": "Potency", "setting": "[1]", "result": "inactive"}, {"measurement": "Potency", "setting": "[2]", "result": "11.2 µM (active)"}, {"measurement": "Potency", "setting": "[11]", "result": "inactive"}, {"measurement": "Potency", "setting": "[5]", "result": "inactive"}]}, {"molecule": "O=C(COc1ccccc1F)Nc1ccccc1C(=O)OCc1cc(=O)n2nc(C3CC3)sc2n1", "values": [{"measurement": "Potency", "setting": "[1]", "result": "inactive"}, {"measurement": "Potency", "setting": "[2]", "result": "inactive"}, {"measurement": "Potency", "setting": "[3]", "result": "inactive"}]}, {"molecule": "O=C(Nc1ccc(C(=O)OCc2cc(=O)n3c4c(sc3n2)CCCC4)cc1)c1ccccc1", "values": [{"measurement": "Potency", "setting": "[1]", "result": "41.8 µM (active)"}, {"measurement": "Potency", "setting": "[2]", "result": "inactive"}, {"measurement": "Potency", "setting": "[3]", "result": "inactive"}, {"measurement": "Potency", "setting": "[5]", "result": "inactive"}]}, {"molecule": "Cc1ccc(-c2nnc(Nc3ccc(O)cc3)c3ccccc23)cc1S(=O)(=O)NCc1nc2ccccc2[nH]1", "values": [{"measurement": "Potency", "setting": "[1]", "result": "inactive"}, {"measurement": "Potency", "setting": "[2]", "result": "inactive"}, {"measurement": "Potency", "setting": "[3]", "result": "inactive"}]}, {"molecule": "O=C(O)c1ccc(NC(=O)c2cn(-c3ccccc3)nc2-c2ccc(Br)cc2)cc1", "values": [{"measurement": "Potency", "setting": "[1]", "result": "inactive"}, {"measurement": "Potency", "setting": "[2]", "result": "8.91 µM (active)"}, {"measurement": "Potency", "setting": "[3]", "result": "6.31 µM (active)"}, {"measurement": "Potency", "setting": "[12]", "result": "44.7 µM (active)"}, {"measurement": "Potency", "setting": "[4]", "result": "35.5 µM (active)"}]}, {"molecule": "CC(C)c1nn2c(=O)cc(COC(=O)c3ccc(NC(=O)c4cccs4)cc3)nc2s1", "values": [{"measurement": "Potency", "setting": "[1]", "result": "inactive"}, {"measurement": "Potency", "setting": "[2]", "result": "inactive"}, {"measurement": "Potency", "setting": "[3]", "result": "inactive"}, {"measurement": "Potency", "setting": "[5]", "result": "inactive"}]}, {"molecule": "O=C(Nc1ccc(C(=O)OCc2cc(=O)n3c4c(sc3n2)CCCC4)cc1)c1cccc(F)c1", "values": [{"measurement": "Potency", "setting": "[1]", "result": "46.9 µM (active)"}, {"measurement": "Potency", "setting": "[2]", "result": "inactive"}, {"measurement": "Potency", "setting": "[3]", "result": "inactive"}]}, {"molecule": "CCCc1nn2c(=O)cc(COC(=O)c3ccccc3NC(=O)c3ccc(Cl)cc3)nc2s1", "values": [{"measurement": "Potency", "setting": "[1]", "result": "41.8 µM (active)"}, {"measurement": "Potency", "setting": "[2]", "result": "inactive"}, {"measurement": "Potency", "setting": "[3]", "result": "inactive"}]}, {"molecule": "CCOC(=O)c1ccc(NC(=O)c2ccc3c(c2)CCN3S(=O)(=O)c2ccc(Cl)cc2)cc1", "values": [{"measurement": "Potency", "setting": "[1]", "result": "inactive"}, {"measurement": "Potency", "setting": "[2]", "result": "inactive"}, {"measurement": "Potency", "setting": "[3]", "result": "inactive"}]}]}
